{"source": "PubChem BioAssay (Tox21)", "note": "Results filed as inconclusive are left out. Calls of active or inactive are those of the source. The call rests on the fitted dose curve; in most records, active means well fitted cell-killing curve with a large enough effect in the repeat runs; inconclusive means weak or mixed curves, or effect the other way; inactive means flat fitted curve, though single readings scatter. On the % scale 0 is the no-effect control and ±100 the full control effect.", "data": [{"experiment": "qHTS RealTime-Glo MT Cell Viability Assay in HEK293 cells - 16 hour (AID 1224872); further: top concentration of the series differs between compounds; nearly all actives have a fitted effect of over 50% in size", "conditions": "RealTime-Glo luminescence; series mostly up to 76.8 µM; activity change, negative = cytotoxicity: at the top concentration", "text": "National Center for Advancing Translational Sciences [NCATS]\nNIH Chemical Genomics Center [NCGC]\nU.S. Environmental Protection Agency [EPA]\nNational Institutes of Environmental Health Sciences [NIEHS]\nNational Toxicology Program [NTP]\nU.S. Food and Drug Administration [FDA]\nMeasure of cell viability is critical in the cell-base assay. Analysis of cell viability is necessary for the characterization of cell responses to cytotoxic drugs and environmental stress. A RealTime-Glo MT Cell Viability Assay to monitor cell viability in real time of continues cell culture during 40 hours of compound treatment was used to screen Tox21 10K library compounds in Hek293 cells. The RealTime-Glo MT Cell Viability Assay is a nonlytic, homogeneous, bioluminescent method to measure cell viability in real time using a simple, plate-based method. The assay involves adding NanoLuc luciferase and a cell-permeant prosubstrate to cells in culture. Viable cells reduce the proprietary prosubstrate to generate a substrate for NanoLuc luciferase. This substrate diffuses from cells into the surrounding culture medium, where it is rapidly used by the NanoLuc Enzyme to produce a luminescent signal. The signal correlates with the number of viable cells, making the assay well suited for cytotoxicity studies.\nTox21 Assay Protocol Summary:\nThe mixture of Hek293 cell suspension and reagents were dispensed at 600cells/6 ul/well in 1536-well tissue culture treated black solid bottom plates using a Multidrop dispenser. After the assay plates were incubated at a 37 C/5% CO2 incubator for 5 hours, 23 nL of compounds dissolved in DMSO, positive and negative controls was transferred to the assay plate by a pintool work station. The plates were incubated at 37 C for 40 hours. The luminescence intensity were measured at 0h, 8h, 16h, 24h, 32h and 40h time points using ViewLux plate reader during compound treatment.", "values": [{"smiles": "Nc1ncnc2c1ncn2Cc1c(F)cccc1Cl", "activity change, negative = cytotoxicity": "-2.22% [at 35.3 µM] (inactive)"}, {"smiles": "Nc1ccc2cc(S(=O)(=O)O)ccc2c1", "activity change, negative = cytotoxicity": "0.153% (inactive)"}, {"smiles": "CCOC(=O)Nc1ccc2c(c1)N(C(=O)CCN1CCOCC1)c1ccccc1S2", "activity change, negative = cytotoxicity": "-11.3% [at 35.3 µM] (inactive)"}, {"smiles": "Nc1[nH]c(=O)ncc1F", "activity change, negative = cytotoxicity": "2.06% [at 35.3 µM] (inactive)"}, {"smiles": "CCCCCC[C@@H](CCC)C(=O)O", "activity change, negative = cytotoxicity": "7.97% [at 35.3 µM] (inactive)"}, {"smiles": "NC(=O)c1c(Cl)cccc1Cl", "activity change, negative = cytotoxicity": "9.52% (inactive)"}, {"smiles": "C=C(C)[C@H]1CC=C(C)CC1", "activity change, negative = cytotoxicity": "3.11% (inactive)"}, {"smiles": "O=C(O)/C=C/c1ccc(/C=C/C(=O)O)cc1", "activity change, negative = cytotoxicity": "3.06% [at 35.3 µM] (inactive)"}, {"smiles": "O=c1[nH]c(=O)n([C@H]2O[C@H](CO)[C@@H](O)[C@@H]2O)cc1/C=C\\Br", "activity change, negative = cytotoxicity": "-0.558% [at 35.3 µM] (inactive)"}, {"smiles": "c1ccc2cnncc2c1", "activity change, negative = cytotoxicity": "7.76% (inactive)"}, {"smiles": "C[C@H](O)C(=O)Nc1c(I)c(C(=O)NC(CO)CO)c(I)c(C(=O)NC(CO)CO)c1I", "activity change, negative = cytotoxicity": "3.78% [at 35.3 µM] (inactive)"}, {"smiles": "O=C(CCOCCOCCOCCOCCC(=O)Nc1c(I)cc(I)c(C(=O)O)c1I)Nc1c(I)cc(I)c(C(=O)O)c1I", "activity change, negative = cytotoxicity": "4.12% [at 35.3 µM] (inactive)"}, {"smiles": "NC(CS)C(=O)O", "note": "(stereo not given)", "activity change, negative = cytotoxicity": "9.2% [at 35.3 µM] (inactive)"}, {"smiles": "COC(=O)[C@H]1[C@H]2C[C@@H]3c4[nH]c5cc(OC)ccc5c4CCN3C[C@H]2C[C@@H](OC(=O)COc2ccc(OC)cc2)[C@@H]1OC", "activity change, negative = cytotoxicity": "-4.7% [at 35.3 µM] (inactive)"}, {"smiles": "NC(=O)CCCCC1CCSS1", "note": "(stereo not given)", "activity change, negative = cytotoxicity": "0.528% [at 35.3 µM] (inactive)"}, {"smiles": "NC1CCN(c2cccc(Cl)n2)CC1", "activity change, negative = cytotoxicity": "-2.02% [at 35.3 µM] (inactive)"}, {"smiles": "O=C(O)/C=C/c1ccc(Cn2ccnc2)cc1", "activity change, negative = cytotoxicity": "0.647% [at 35.3 µM] (inactive)"}, {"smiles": "O=C1C(CCS(=O)c2ccccc2)C(=O)N(c2ccccc2)N1c1ccccc1", "note": "(stereo not given)", "activity change, negative = cytotoxicity": "0.34% [at 35.3 µM] (inactive)"}, {"smiles": "CCC(C)OC(=O)N1CCCCC1CCO", "note": "(stereo not given)", "activity change, negative = cytotoxicity": "-3.83% (inactive)"}, {"smiles": "CCCOc1ccccc1-c1nc2n[nH]nc2c(=O)[nH]1", "activity change, negative = cytotoxicity": "-18.4% [at 35.3 µM] (inactive)"}, {"smiles": "COc1cccc(Br)c1", "activity change, negative = cytotoxicity": "-2.25% (inactive)"}, {"smiles": "CCCCCCCCCCCCI", "activity change, negative = cytotoxicity": "-8.28% (inactive)"}, {"smiles": "CN(C)CCn1nnnc1SCC1=C(C(=O)O)N2C(=O)[C@@H](NC(=O)Cc3csc(N)n3)[C@H]2SC1", "activity change, negative = cytotoxicity": "0.363% [at 35.3 µM] (inactive)"}, {"smiles": "CC(C)CCCC(C)NCCC(C)C", "note": "(stereo not given)", "activity change, negative = cytotoxicity": "10.6% [at 35.3 µM] (inactive)"}, {"smiles": "Cc1ccccc1C(=O)O", "activity change, negative = cytotoxicity": "-0.86% (inactive)"}, {"smiles": "CO", "activity change, negative = cytotoxicity": "4.61% (inactive)"}, {"smiles": "Cc1ncc(CSSCc2cnc(C)c(O)c2CO)c(CO)c1O", "activity change, negative = cytotoxicity": "18.6% [at 35.3 µM] (inactive)"}, {"smiles": "CC(C)c1cccc(C(C)C)c1N", "activity change, negative = cytotoxicity": "-0.774% (inactive)"}, {"smiles": "CCCCNc1ccccc1", "activity change, negative = cytotoxicity": "-0.558% (inactive)"}, {"smiles": "CC/C=C\\C#N", "activity change, negative = cytotoxicity": "14.1% (inactive)"}, {"smiles": "CCCCCCCCCCCCCCCCCCOCC(O)CO", "note": "(stereo not given)", "activity change, negative = cytotoxicity": "-14.2% [at 35.3 µM] (inactive)"}, {"smiles": "CC(=O)NC(Cc1ccccc1)C(=O)O", "note": "(stereo not given)", "activity change, negative = cytotoxicity": "3.03% [at 35.3 µM] (inactive)"}, {"smiles": "CNC(=O)c1c(I)c(NC(=O)CCCCC(=O)Nc2c(I)c(C(=O)O)c(I)c(C(=O)NC)c2I)c(I)c(C(=O)O)c1I", "activity change, negative = cytotoxicity": "-2.24% [at 35.3 µM] (inactive)"}, {"smiles": "CC(C)CCCC(C)CCCC(C)CCCCC(C)CCCC(C)CCCC(C)C", "note": "(stereo not given)", "activity change, negative = cytotoxicity": "0.987% [at 35.3 µM] (inactive)"}, {"smiles": "N[C@@H](CS)C(=O)O", "activity change, negative = cytotoxicity": "14.1% (inactive)"}, {"smiles": "OCc1ccccn1", "activity change, negative = cytotoxicity": "3.52% [at 35.3 µM] (inactive)"}, {"smiles": "CCCCCCOC(=O)c1ccccc1O", "activity change, negative = cytotoxicity": "6.12% (inactive)"}, {"smiles": "Nc1ccn(C2CO[C@H](CO)O2)c(=O)n1", "note": "(stereo not given in full)", "activity change, negative = cytotoxicity": "-4.91% [at 35.3 µM] (inactive)"}, {"smiles": "COC(=O)CCCC(=O)O", "activity change, negative = cytotoxicity": "20.8% (inactive)"}, {"smiles": "CC(C)COC(=O)C(C)C", "activity change, negative = cytotoxicity": "0.634% (inactive)"}]}]}
